High-throughput results deposited in PubChem BioAssay by NMMLSC.
In the library only some 1.2% were active in any assay of this set; here they are far more common.
RGS4-Gao reg: human RGS4-Galphao interaction regulation. binding response (% of control), % at 10 µM. P09471. actives 0.33% (n = 220,000). Multiplexed bead flow cytometry, RGS4-Galphao binding; actives lie on both sides. AID 1415; in the data active means binding response below about 49% or above about 150%; inactive means in between;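 further: fluorescent Galphao activated with aluminum fluoride binding bead-coupled RGS4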
Target sequence (P09471 whole entry, looked up): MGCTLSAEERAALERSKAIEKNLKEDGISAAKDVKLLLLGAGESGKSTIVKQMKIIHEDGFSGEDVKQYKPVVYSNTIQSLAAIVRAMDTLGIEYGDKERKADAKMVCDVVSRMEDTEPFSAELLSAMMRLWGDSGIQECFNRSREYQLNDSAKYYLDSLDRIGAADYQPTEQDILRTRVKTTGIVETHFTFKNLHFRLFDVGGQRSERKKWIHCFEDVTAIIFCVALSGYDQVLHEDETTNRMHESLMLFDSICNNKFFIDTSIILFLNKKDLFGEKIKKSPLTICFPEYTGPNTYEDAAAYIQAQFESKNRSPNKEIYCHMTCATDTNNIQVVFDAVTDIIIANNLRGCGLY
Avidin fluor: compound fluoresces at 488/530 nm on avidin beads; compound fluorescence 488/530 nm, flow cytometry; stronger effect = higher value; actives 0.38% (n = 220,000); fluorescence (KMESF) at 10 µM; AID 1775; in the data active means fluorescence above about 47
RGS16-Gao HTS: modulates binding between human RGS16 and Galphao | bead-based flow cytometry RGS16-Galphao binding, fluorescence; actives lie on both sides | binding response (% of control), % at 10 µM | actives 0.38% (n = 220,000) | AID 1441;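 further: Galphao activated by GDP with aluminum fluoride before binding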
RGS7-Gao reg: human RGS7-Galphao interaction regulation; P09471; Multiplexed bead flow cytometry, RGS7-Galphao binding; actives lie on both sides; AID 1439; actives 0.35% (n = 220,000); binding response (% of control), % at 10 µM; in the data active means binding response below about 49% or above about 150%; inconclusive means no clear call, values can overlap the other calls; inactive means in between;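 further: fluorescent Galphao held in activated GDP-AlF4 state binding bead-coupled RGS7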
RGS8-Gao: regulators of human RGS8-Galphao interaction; multiplexed bead flow cytometry, RGS8-Galphao binding; actives lie on both sides; P09471; actives 0.34% (n = 220,000); response (percent of control binding), % at 10 µM; AID 1423; in the data active means response below about 60% or above about 140%; inactive means in between;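 further: Galphao activated as the GDP aluminium fluoride complex binding bead-coupled RGS8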
GSH fluor: compound fluoresces at 488/530 nm on GSH beads; GSH beads flow cytometry, compound fluorescence 488/530 nm; stronger effect = higher value; fluorescence (KMESF) at 10 µM; actives 0.25% (n = 190,000); AID 1776; in the data active means fluorescence above about 89;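 further: glutathione beads carrying GST-tagged Bcl family fusion proteins plus one bare bead set; values are compound well signal with DMSO vehicle wells as background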
RGS4-Gao HTS: modulates binding between human RGS4 and Galphao | actives 99% (n = 1,600) | multiplexed bead flow cytometry, RGS–Galpha-o binding | shares compounds with RGS16-Gao HTS | AID 1504 | RGS4–Galpha-o binding response, % at 10 µM;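 further: fluorescently labeled Galpha-o bound to GDP with aluminium fluoride binding biotinylated RGS beads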
Target sequence (P09471 whole entry, looked up): as above
Target sequence (P49798 whole entry, looked up): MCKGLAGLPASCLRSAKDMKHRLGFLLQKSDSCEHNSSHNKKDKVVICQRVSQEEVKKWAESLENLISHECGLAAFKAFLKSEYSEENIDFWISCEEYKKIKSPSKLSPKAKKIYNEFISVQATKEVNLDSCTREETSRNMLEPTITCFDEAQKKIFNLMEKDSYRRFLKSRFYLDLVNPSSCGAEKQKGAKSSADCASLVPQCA
Biotin-avidin: interferes with biotinylated probe binding to avidin beads | shares compounds with RGS16-Gao HTS | streptavidin beads, fluorescein-biotin binding, flow cytometry | inhibition, % at 10 µM | 1,700 tested, under 10 active | AID 1783;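 active means inhibition above 50%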;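 further: median green fluorescence of gated singlet beads compared with DMSO control wells; 0% = DMSO wells and 100% = complete loss of bead fluorescence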
RGS8-Gao confirm: confirmation of regulators of human RGS8-Galphao interaction; actives 3% (n = 1,700); binding response (% of control), % at 10 µM; shares compounds with RGS16-Gao HTS; bead-based flow cytometry RGS8-Galphao binding, fluorescence; actives lie on both sides; in the data active means binding response below about 72% or above about 130%; inactive means in between;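 further: Galphao activated as GDP AlF4 complex before binding bead RGS8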
RGS7-Gao confirm: confirmation of regulators of human RGS7-Galphao interaction | response (percent of control binding), % at 10 µM | shares compounds with RGS16-Gao HTS | bead-based flow cytometry RGS7-Galphao binding; actives lie on both sides | AID 1837 | actives 7.8% (n = 1,700); in the data active means response below about 75% or above about 130%; inactive means in between;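 further: fluorescent Galphao activated with GDP and aluminum fluoride binding bead-coupled RGS7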
RGS16-Gao single: confirmation of regulators of human RGS16-Galphao interaction; shares compounds with RGS16-Gao HTS; response (% of control binding), % at 10 µM; bead-based flow cytometry, RGS16-Galphao binding; actives lie on both sides; actives 4% (n = 1,700); in the data active means response below about 74% or above about 130%; inactive means in between;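 further: Galphao activated as the GDP aluminium fluoride complex binding bead-coupled RGS16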
RGS4-Gao confirm: RGS4-Galphao interaction regulation, single point confirmation. actives 4% (n = 1,700). RGS4-Galphao binding, multiplexed bead flow cytometry; actives lie on both sides. shares compounds with RGS16-Gao HTS. binding response (% of control), % at 10 µM. AID 1840; in the data active means binding response below about 74% or above about 130%; inactive means in between
RGS19-Gao conf: confirmation of regulators of human RGS19-Galphao interaction; shares compounds with RGS16-Gao HTS; bead-based flow cytometry RGS19-Galphao binding; actives lie on both sides; response (percent of control binding), % at 10 µM; actives 5% (n = 1,700); in the data active means response below about 50% or above about 160%; inactive means in between;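 further: 100% = no compound control and 0% = blank background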
Starred values were filed as active, the others as inactive; i = inactive; ? = inconclusive; / = no result shown; + = active, no number; [ ] = dose if it differs, or a comment. Unless noted, how the calls were made is not given here.

SMILES	RGS4-Gao reg	Avidin fluor	RGS16-Gao HTS	RGS7-Gao reg	RGS8-Gao	GSH fluor	RGS4-Gao HTS	Biotin-avidin	RGS8-Gao confirm	RGS7-Gao confirm	RGS16-Gao single	RGS4-Gao confirm	RGS19-Gao conf
COc1ccc(OC)c2c1C(=O)C(Cl)=C(Cl)C2=O	57.6	0	-14.4*	?	44.7*	/	57.6*	/	/	/	/	/	/
COCCN1Cc2cccc(C(=O)NCc3ccc4c(c3)OCO4)c2C1=O	89.5	6	19.9*	91.7	69.9	22	89.5*	0.6	106.1	99.2	108.8	103.4	105.7
COc1ccc(-n2cc(CNCC3CC(=O)N(C4CC4)C3)c(-c3ccccc3Cl)n2)cc1 (configuration not stated)	101.8	12	105.6	98.2	107.2	13	/	/	/	/	/	/	/
COC(=O)c1cc(C)sc1NC(=O)c1cccnc1	/	/	/	/	/	46	/	2.5	99.6	101.3	98.9	100.3	99.2
C/C(=N/NC(=O)Cc1cccn1C)c1ccccc1	70.6	2	48.7	45.7*	46.7*	22	70.6*	-0.1	100.9	93.9	101.6	100.2	92.0
S=C(NCc1ccccc1)N1CCCCC1	89.6	10	89.4	89.4	92.7	19	/	/	/	/	/	/	/
CC(C)C1Oc2cc3oc(=O)ccc3cc2C1=O (configuration not stated)	56.1	4	5.7*	50.4	57.3*	23	56.1*	-1.3	106.5	104.6	106.1	103.5	97.5
Cc1nn(-c2ccc(F)cc2)c2sc(C(=O)OC3CCOC3=O)cc12 (configuration not stated)	/	/	/	/	/	48	/	-0.5	99.7	96.7	99.4	99.0	99.9
Nc1c(Cl)cc(Cl)cc1C(=O)OCC(=O)N1CCCC1	11.5*	-4	4.0*	9.7*	13.6*	43	/	0.0	107.6	109.3	105.1	106.8	110.5
O=C(Nn1c(-c2ccccc2)nc2ccccc2c1=O)c1cccs1	100.1	1	111.5	96.7	105.6	5	/	/	/	/	/	/	/
O=C(NCc1ccco1)c1ccc(COc2ccc(Cl)cc2)cc1	89.0	8	11.7*	85.1	75.4	6	89.0*	0.2	98.5	101.1	98.0	100.1	91.1
CCn1c(Cc2ccccc2)nnc1SCC(=O)Nc1ccc2c(c1)OCO2	100.7	9	100.9	102.1	100.3	45	/	/	/	/	/	/	/
CCOc1cc(CNC2CCCC2)c(Cl)cc1OCC(=O)Nc1ccccc1	105.7	11	104.7	?	104.4	18	/	/	/	/	/	/	/
COc1cccc(C2c3c(oc4cc(C)c(C)cc4c3=O)C(=O)N2CCCN(C)C)c1 (configuration not stated)	122.2	117*	106.1	263.2*[activator]	96.0	12	122.2*	/	/	/	/	/	/
CC1CN(C(=O)/C=C/c2ccc([N+](=O)[O-])s2)CC(C)O1 (configuration not stated)	105.7	23	111.5	102.6	105.7	20	/	/	/	/	/	/	/
Cc1ccc(-c2nn3c(C)nnc3c3ccccc23)cc1S(=O)(=O)NC(C)(C)CO	102.7	11	109.1	103.8	103.5	10	/	/	/	/	/	/	/
CCSc1nnc(Nc2ccccc2)s1	14.6*	7	20.6*	24.8*	41.9*	11	/	-0.6	100.8	92.2	100.7	96.5	99.2
Cc1ccc2nc(NC(=O)c3ccc(OCC4CCCO4)cc3)sc2c1 (configuration not stated)	91.1	2	94.0	90.8	95.4	10	/	/	/	/	/	/	/
CC(C)Cn1c(SCc2nc3ccccc3c(=O)[nH]2)nc2ccccc2c1=O	96.6	6	52.9	92.0	90.5	32	/	/	/	/	/	/	/
CCC(=O)c1ccc(OCC(=O)N2CCc3cc(OC)c(OC)cc3C2)cc1	-32.8*	-3	-36.2*	-11.6*	9.6*	28	/	-2.5	102.5	96.3	97.3	100.2	127.6
CC(CCc1ccccc1)NC(=O)CSc1nccc(=O)[nH]1 (configuration not stated)	12.2*	-2	7.1*	10.9*	21.1*	43	/	-1.0	97.3	79.3	91.4	90.5	78.8
COC(=O)c1[nH]c2cccc(OC)c2c1NC(=O)CCN1CCC(C)CC1	100.3	33	101.1	100.3	101.0	22	/	/	/	/	/	/	/
CN(C)/C=C1\C=C2C(=O)c3ccccc3N2C1=O	242.1*[activator]	92*	224.5*[activator]	?	136.8	/	/	1.0	142.7*[activator]	354.6*[activator]	268.3*[activator]	271.3*[activator]	374.4*[activator]
COc1ccccc1NC(=O)C1CCCCC1	106.8	90*	99.6	158.4*[activator]	97.3	26	106.8*	/	/	/	/	/	/
NS(=O)(=O)c1cc(C(=O)OCC(=O)c2ccc3c(c2)OCCO3)ccc1Cl	106.1	51*	99.7	179.2*[activator]	102.0	15	106.1*	0.1	103.0	89.0	100.9	96.3	79.0
COC(=O)c1ccccc1NC(=S)N(Cc1ccc2c(c1)OCO2)Cc1cc2ccc(C)cc2[nH]c1=O	105.1	16	106.8	102.9	105.1	8	/	/	/	/	/	/	/
CCCc1cc(=O)[nH]c(SCC(=O)c2ccc3c(c2)NC(=O)CO3)n1	387.0*[activator]	179*	342.4*[activator]	?	150.5*[activator]	/	/	-0.8	99.1	83.9	91.7	87.9	77.8
